Experimental data taken from PubChem BioAssay.
Active and inactive are the calls of the source.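 The calls were made as follows, unless noted: active = fluorescence slope after compound addition differing from the mean of all screened samples at 99.7% confidence, in either direction; inactive = the rest.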

Experiments:
[1] = inhibitors of TNFa-induced NFkB p65 translocation, primary screen, imaging, HUVEC, MLSMR starter and 10KST1 sets (AID 438;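 active = inhibition above 20% together with a positive visual image hit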;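 also: compound added about 3h40 before a 20 min TNFalpha stimulation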;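 as to inhibition: signal is the nuclear over cytoplasmic p65 intensity ratio per well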); conditions: HUVEC TNFa-induced p65 nuclear translocation; cell count: measured here: nuclei count (cytotoxicity indicator), at 2.08 µM; inhibition: at 2 µM, stronger effect = higher value, 0% TNFa-plus-vehicle, 100% no-TNFa wells
[2] = inhibitors of mutant huntingtin aggregation, primary screen, imaging, exon1htt(103Q)mCFP cells, high-content imaging (AID 483;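 active = visual image review flags a hit and inhibition of aggregation exceeds 20%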;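 also: compound exposure lasted 3 days before fixation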;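 as to nuclei count: percent of the per-plate median nuclei count of sample wells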); conditions: exon1htt(103Q)mCFP cell line, aggregate imaging, at 2 µM; inhibition of aggregation: stronger effect = higher value; nuclei count: measured here: cell count, toxicity
[3] = inhibitors of E-selectin induction by TNFa, primary screen, imaging, HUVEC, immunofluorescence, MLSMR starter and 10KST1 sets (AID 487;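 active = visually confirmed hit in the image check and inhibition above 20%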;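 as to inhibition: signal is fraction of cell area covered by stained E-selectin grains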;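 as to nuclei count: 100% = median nuclei count of all wells on the same plate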); conditions: HUVEC TNFalpha-induced E-selectin immunofluorescence imaging, at 2 µM; inhibition: stronger effect = higher value; nuclei count: measured here: cell number, toxicity
[4] = molecular target: Voltage-gated potassium channel subunit beta-2 (Rattus norvegicus) (UniProt P62483); test: KvBeta enzyme negative modulators, primary screen, biochemical, NADPH fluorescence (AID 622;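 active = fluorescence slope higher than the sample average by over 3 SD, cut at about -0.22 in these data, passing the limit was not always enough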;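 also: slope of raw intensity against log time taken from 70 to 1610 s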); conditions: recombinant KvBeta, 4-cyanobenzaldehyde reduction, at 10 µM, stronger effect = higher value
[5] = molecular target: Voltage-gated potassium channel subunit beta-2 (Rattus norvegicus) (UniProt P62483); test: KvBeta positive modulators, primary screen, biochemical, NADPH fluorescence (AID 623;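 active = NADPH fluorescence slope more negative than the mean of all samples by about 3 SD, 99.7% confidence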;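 also: fluorescence intensity change per second fitted from 20 to 320 s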); conditions: Recombinant KvBeta, NADPH fluorescence decrease slope, 10 min; at 10 µM; stronger effect = lower value
[6] = molecular target: Alpha-2C adrenergic receptor (Homo sapiens) (UniProt P18825); test: modulators of alpha2C/GIRK thallium flux, primary screen, cell-based, HEK293 alpha2C/GIRK1/2 (AID 624); conditions: thallium flux BTC fluorescence, at 10 µM, actives lie on both sides;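 also: slope of fluorescence ratio to pre-addition baseline per second over 15 to 24 s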
[7] = inhibitors of Sendai virus-induced IRF3 signaling, primary screen, TLR/RLR signaling modifier project, cell-based, Sendai virus stimulus, luciferase, 10K MLSCN set (AID 602276;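 active = inhibition at or above 50% at 10 µM; inactive = inhibition below 50%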;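 also: firefly luciferase from ISG56 promoter only with Renilla not read in this screen; 0% = Sendai virus plus DMSO and 100% = medium plus DMSO without virus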); conditions: HEK293 RL24 IRF3 luciferase reporter, at 10 µM, stronger effect = higher value
[8] = inhibitors of poly I:C-induced TLR3 signaling, primary screen, cell-based, poly I:C stimulus, luciferase, 10K MLSCN set (AID 602277;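 active = inhibition of the reporter signal at or above 50%; inactive = inhibition below 50%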); conditions: HEK293-TLR3 RL24 IRF3 luciferase reporter, at 10 µM, stronger effect = higher value

Sequence of Voltage-gated potassium channel subunit beta-2 (Rattus norvegicus) (P62483 whole entry, looked up): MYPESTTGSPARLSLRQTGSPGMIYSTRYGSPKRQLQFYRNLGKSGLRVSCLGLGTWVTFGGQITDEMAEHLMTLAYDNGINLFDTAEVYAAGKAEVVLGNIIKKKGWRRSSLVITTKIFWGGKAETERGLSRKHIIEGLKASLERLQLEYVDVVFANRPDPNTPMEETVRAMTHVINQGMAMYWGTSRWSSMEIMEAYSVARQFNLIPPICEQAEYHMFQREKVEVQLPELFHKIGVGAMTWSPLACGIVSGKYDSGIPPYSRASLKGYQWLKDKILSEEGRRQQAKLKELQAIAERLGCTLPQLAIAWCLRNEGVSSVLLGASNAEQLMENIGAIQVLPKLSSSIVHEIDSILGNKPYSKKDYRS
Sequence of Alpha-2C adrenergic receptor (Homo sapiens) (P18825 whole entry, looked up): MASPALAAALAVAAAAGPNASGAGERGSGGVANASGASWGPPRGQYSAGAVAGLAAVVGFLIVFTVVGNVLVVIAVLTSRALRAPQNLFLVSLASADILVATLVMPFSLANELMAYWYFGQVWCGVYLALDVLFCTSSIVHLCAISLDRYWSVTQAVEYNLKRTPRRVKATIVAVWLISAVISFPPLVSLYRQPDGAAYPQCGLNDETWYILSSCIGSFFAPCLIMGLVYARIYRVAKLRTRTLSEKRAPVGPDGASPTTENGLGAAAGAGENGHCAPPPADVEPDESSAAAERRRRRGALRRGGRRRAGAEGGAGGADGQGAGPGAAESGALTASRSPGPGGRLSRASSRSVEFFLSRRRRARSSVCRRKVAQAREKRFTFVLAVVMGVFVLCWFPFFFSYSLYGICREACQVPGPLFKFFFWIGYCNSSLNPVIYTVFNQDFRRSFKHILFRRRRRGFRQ

Row | Compound | cell count [1] | inhibition [1] | inhibition of aggregation [2] | nuclei count [2] [%] | inhibition [3] | nuclei count [3] [%] | fluorescence slope [4] | NADPH fluorescence slope [5] | slope [6] | inhibition [7] | inhibition [8]
1 | Cn1ccnc1SCC(=O)Nc1ccc2ccccc2c1 | 228 | 9.6% (inactive) | 13.5% (inactive) | 120 | -14.1% (inactive) | 105 | -0.519 (inactive) | -4.1e-05 (inactive) | 0.00777 (inactive) | 2.61% (inactive) | -32.6% (inactive)
2 | COc1ccc(-c2noc(CN(C(=O)C(C)(C)C)C(C)C)n2)cc1 | 420 | 5% (inactive) | 10.8% (inactive) | 93 | -73% (inactive) | 117 | -0.43 (inactive) | -5.1e-05 (inactive) | 0.00416 (inactive) | -16.3% (inactive) | -34% (inactive)
3 | Cc1occc1-c1nnc(SCC(=O)c2ccc(F)cc2)n1Cc1ccco1 | 370 | 5% (inactive) | 21.2% (inactive) | 87.3 | -42.8% (inactive) | 107 | -0.393 (inactive) | 2e-06 (inactive) | 0.00656 (inactive) | 9.07% (inactive) | 12% (inactive)
4 | O=c1c2[nH]c3ccccc3c2ncn1CCCn1ccnc1 | 717 | -0.2% (inactive) | -4.9% (inactive) | 99.9 | -21.4% (inactive) | 111 | -0.42 (inactive) | 3.1e-06 (inactive) | 0.00409 (inactive) | 26.3% (inactive) | 50.7% (active)
5 | O=C(C1CCCN(S(=O)(=O)c2cnc[nH]2)C1)N1CC(=O)N(CCc2ccccc2)C(=O)C1 (stereo not drawn) | 545 | 3.4% (inactive) | -13.8% (inactive) | 109 | -124% (inactive) | 147 | -0.573 (inactive) | 8.9e-06 (inactive) | 0.0066 (inactive) | 9.42% (inactive) | 20.7% (inactive)
6 | CCn1nnc(NC(=O)c2ccc(-c3ccc(Cl)cc3)o2)n1 | 391 | -6.7% (inactive) | -20% (inactive) | 129 | -101% (inactive) | 208 | -0.488 (inactive) | -7.1e-05 (inactive) | 0.00611 (inactive) | -111% (inactive) | -103% (inactive)
7 | Cc1cccc(OCC(=O)N2CCN(C(=O)Cc3ccccc3)CC2)c1 | 264 | -5.5% (inactive) | 15.8% (inactive) | 85.9 | -34.1% (inactive) | 111 | -0.502 (inactive) | -4.5e-05 (inactive) | 0.00476 (inactive) | 5.28% (inactive) | 16.6% (inactive)
8 | CCOC(=O)CNC(=O)CSc1ncnc2c1cnn2Cc1ccccc1 | 597 | 12.6% (inactive) | -12.1% (inactive) | 103 | -157% (inactive) | 134 | -0.374 (inactive) | -0.000157 (inactive) | 0.0067 (inactive) | 2.57% (inactive) | 24.8% (inactive)
9 | COc1ccc(NC(=O)c2cc(C(C)C)on2)c(OC)c1 | 568 | -11.1% (inactive) | 33.2% (inactive) | 100 | 7.6% (inactive) | 107 | -0.576 (inactive) | -1.2e-05 (inactive) | 0.00755 (inactive) | -35.5% (inactive) | -63.9% (inactive)
10 | COc1ccc(CN(CC(=O)NCc2ccco2)C(=O)CCC(=O)Nc2nccs2)cc1 | 438 | 3.6% (inactive) | -4.3% (inactive) | 102 | -24.4% (inactive) | 114 | -0.403 (inactive) | -3.8e-05 (inactive) | 0.00588 (inactive) | 11.3% (inactive) | 12.7% (inactive)
11 | CC(=O)N(CCN(C(C)=O)c1ccccc1)c1ccccc1 | 448 | -1.1% (inactive) | 4% (inactive) | 80.2 | 12.5% (inactive) | 88.5 | -0.454 (inactive) | 7e-05 (inactive) | 0.00518 (inactive) | 13.8% (inactive) | 17.2% (inactive)
12 | O=C(C1CCN(S(=O)(=O)c2cccc3cccnc23)CC1)N1CCN(C2CCCCC2)CC1 | 412 | 10.7% (inactive) | 3.3% (inactive) | 69.2 | -22.1% (inactive) | 106 | -0.565 (inactive) | -1.6e-05 (inactive) | 0.00678 (inactive) | -4.22% (inactive) | 35.6% (inactive)
13 | O=C(Nc1ccc(Cl)c(C(F)(F)F)c1)N1CCCC(O)C1 (stereo not drawn) | 356 | 4.5% (inactive) | -4.8% (inactive) | 106 | -50.8% (inactive) | 107 | -0.453 (inactive) | 2.2e-05 (inactive) | 0.00599 (inactive) | 1.7% (inactive) | -22.3% (inactive)
14 | CSc1nnc(-c2ccc(NC(=O)CCc3ccccc3)cc2)n1C | 711 | -28.4% (inactive) | -1.8% (inactive) | 100 | -79.2% (inactive) | 120 | -0.474 (inactive) | -3e-05 (inactive) | 0.00726 (inactive) | -3.25% (inactive) | 15.4% (inactive)
15 | O=S1(=O)CCC(NS(=O)(=O)/C=C/c2ccccc2)C1 (stereo not drawn) | 566 | -1.6% (inactive) | 2% (inactive) | 119 | -1.4% (inactive) | 96.4 | -0.386 (inactive) | -0.000106 (inactive) | 0.00742 (inactive) | 4.67% (inactive) | 14.6% (inactive)
16 | O=C(CN1C(=O)c2ccccc2C1=O)Nc1ccccc1C(=O)N1CCCC1 | 407 | 4% (inactive) | -27.4% (inactive) | 112 | -13.3% (inactive) | 97.4 | -0.594 (inactive) | -2.3e-05 (inactive) | 0.00562 (inactive) | 4.76% (inactive) | 11.3% (inactive)
17 | CCN1CCCC1CNC(=O)c1cc2c(=O)n(C)c3ccccc3c2n1C (stereo not drawn) | 656 | -5% (inactive) | -28.9% (inactive) | 113 | -41.6% (inactive) | 114 | -0.55 (inactive) | 2.6e-06 (inactive) | 0.00775 (inactive) | 2.48% (inactive) | 40.8% (inactive)
18 | Cc1ccc2nc(NC(=O)C3CCCN(S(=O)(=O)c4cccc5nonc45)C3)sc2c1 (stereo not drawn) | 266 | -13.5% (inactive) | 9.4% (inactive) | 91 | -3.1% (inactive) | 70.9 | -0.304 (inactive) | 2.8e-06 (inactive) | 0.00386 (inactive) | 14.7% (inactive) | -5.96% (inactive)
19 | CCOC(=O)c1cnn(-c2cc(C)nc3c(-c4ccccc4)c(C)nn23)c1N | 645 | -7.8% (inactive) | 7.9% (inactive) | 124 | -27.2% (inactive) | 120 | -0.625 (inactive) | -3.2e-05 (inactive) | 0.00566 (inactive) | 14.6% (inactive) | 17.2% (inactive)
20 | Cc1csc(NC(=O)C(Cc2ccccc2)n2cccc2)n1 (stereo not drawn) | 497 | -3.7% (inactive) | 27% (inactive) | 56.5 | -38.3% (inactive) | 117 | -0.538 (inactive) | -5.3e-06 (inactive) | 0.0101 (active) | 1.35% (inactive) | -7.22% (inactive)
21 | CCOC(=O)N1CCC(NC(=O)c2cc3c(=O)n(C)c4ccccc4c3n2C)CC1 | 701 | -2.8% (inactive) | 4.2% (inactive) | 140 | -50.1% (inactive) | 112 | -0.416 (inactive) | -6.5e-05 (inactive) | 0.00503 (inactive) | 4.95% (inactive) | 28.7% (inactive)
22 | Nc1nnnn1/N=C/c1ccccc1OCc1ccccc1 | 474 | 4.5% (inactive) | -2.8% (inactive) | 101 | -283% (inactive) | 138 | -0.496 (inactive) | -4.4e-05 (inactive) | 0.00612 (inactive) | 7.71% (inactive) | 0.143% (inactive)
23 | CC(C)(O)C1=NOC(c2ccccc2)C1 (stereo not drawn) | 647 | -6.5% (inactive) | -4.9% (inactive) | 98.5 | -43.3% (inactive) | 99.1 | -0.411 (inactive) | 1.7e-07 (inactive) | 0.00603 (inactive) | 6.77% (inactive) | 22.8% (inactive)
24 | Cc1cccc(CC2CC(=O)N(c3ccccc3)C2=O)c1 (stereo not drawn) | 203 | -2.9% (inactive) | -15.1% (inactive) | 84.5 | 11.6% (inactive) | 102 | -0.554 (inactive) | -2.2e-05 (inactive) | 0.00674 (inactive) | -16.2% (inactive) | -11.2% (inactive)
25 | COc1ccc(OC)c(C(C)NC=O)c1 (stereo not drawn) | 438 | 3% (inactive) | 14.2% (inactive) | 108 | -56.8% (inactive) | 108 | -0.449 (inactive) | 1.3e-05 (inactive) | 0.00556 (inactive) | 0.449% (inactive) | 23.1% (inactive)
26 | COC(=O)[C@H](C)NC(=O)NCc1ccc(F)cc1 | 589 | -23.8% (inactive) | 24.3% (inactive) | 100 | -131% (inactive) | 96.1 | -0.622 (inactive) | -1.3e-05 (inactive) | 0.00843 (inactive) | 6.37% (inactive) | -35.7% (inactive)
27 | CCc1nnc(SCc2cn3c(C)cc(C)nc3n2)n1N | 571 | -13.6% (inactive) | -13.3% (inactive) | 104 | 2.4% (inactive) | 143 | -0.284 (inactive) | -5.4e-06 (inactive) | 0.00669 (inactive) | -4.74% (inactive) | 4.52% (inactive)
28 | CCSc1nc2ccccc2n1CC(N)=O | 400 | 2.1% (inactive) | -4% (inactive) | 114 | -62.6% (inactive) | 113 | -0.449 (inactive) | -0.000317 (inactive) | 0.00599 (inactive) | 14.3% (inactive) | 20.8% (inactive)
